Screening data deposited in PubChem by National Center for Advancing Translational Sciences (NCATS).
In the library only some 1.3% were active in any assay of this set; here they are far more common.
VACV mCherry inh: qHTS for Stage-Specific Inhibitors of Vaccinia Orthopoxvirus: mCherry Reporter Primary qHTS | Vaccinia virus mCherry reporter infection, fluorescence | Potency, µM (series often up to 36.5 µM), for the others: at the top dose activity change, negative = inhibition, most hits filed as inhibitors | AID 720579, 2013 | 310,000 compounds, 0.63% hits; calls by dose curve; tested in A549 cells; also: % is scaled to controls: 0 for no effect and ±100 for the full control effect; nearly all actives have a fitted effect of over 35% in size
AmpC inh detg: qHTS Inhibitors of AmpC Beta-Lactamase (assay with detergent); Potency, µM (series often up to 114 µM), for inactives: at the top dose activity change, negative = inhibition, hits mostly inhibitors; 370,000 compounds, 0.041% hits; P00811; AmpC hydrolysis of nitrocefin, absorbance 480 nm, 0.01% Triton;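 also: 0% = no-compound wells and -100% = no-enzyme wells; nearly all actives have a fitted effect of over 25% in size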
Target sequence (P00811 whole entry, looked up): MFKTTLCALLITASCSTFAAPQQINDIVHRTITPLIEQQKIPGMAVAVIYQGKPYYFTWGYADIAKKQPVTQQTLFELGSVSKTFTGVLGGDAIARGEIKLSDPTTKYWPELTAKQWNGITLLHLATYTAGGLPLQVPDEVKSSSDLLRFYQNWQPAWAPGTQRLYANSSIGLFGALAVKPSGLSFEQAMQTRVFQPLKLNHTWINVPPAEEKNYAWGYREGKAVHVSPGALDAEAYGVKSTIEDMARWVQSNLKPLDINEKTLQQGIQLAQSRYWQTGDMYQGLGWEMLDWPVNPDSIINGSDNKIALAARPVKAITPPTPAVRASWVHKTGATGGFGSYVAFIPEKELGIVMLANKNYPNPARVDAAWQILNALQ
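AmpC (5.3 nM in the dispensed reagent) in 20 mM phosphate pH 7.0 with 0.01% (detergent screen) or 0.0001% Triton X-100 was preincubated with compounds for 15 min at room temperature. Nitrocefin was then added from an 800 uM solution, and hydrolysis was followed at 480 nm.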
Vaccinia Venus: qHTS for Stage-Specific Inhibitors of Vaccinia Orthopoxvirus: Venus Reporter Primary qHTS | Potency, µM (titrated, usually from 36.5 µM), for inactives: top-dose activity change, negative = inhibition, most hits filed as inhibitors | 330,000 compounds, 0.46% hits | Vaccinia virus Venus reporter expression, fluorescence; calls by dose curve; tested in A549 cells; also: % is scaled to controls: 0 for no effect and ±100 for the full control effect; nearly all actives have a fitted effect of over 30% in size
SARS PLP yeast: qHTS of Yeast-based Assay for SARS-CoV PLP. S. cerevisiae expressing SARS-CoV PLpro, growth rescue. Potency, µM (top dose mostly 32.9 µM), for inactives: at the top dose activity, positive = growth rescue, most hits filed as activators. 330,000 compounds, 0.19% hits; calls by dose curve; also: 0% is about no effect; nearly all actives have a fitted effect of over 55% in size
AmpC no deterg: qHTS Inhibitors of AmpC Beta-Lactamase (assay without detergent) | AmpC nitrocefin hydrolysis, absorbance 480 nm, 0.0001% Triton | 330,000 compounds, 0.52% hits | Potency, µM (top dose mostly 57.1 µM), without a hit: at the highest dose activity change, negative = inhibition, usual class: inhibitors | AID 485341, 2010 | P00811;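 also: plate controls were no compound for no effect and no enzyme for full effect; nearly all actives have a fitted effect of over 20% in size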
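AmpC (5.3 nM in the dispensed reagent) in 20 mM phosphate pH 7.0 with 0.01% (detergent screen) or 0.0001% Triton X-100 was preincubated with compounds for 15 min at room temperature. Nitrocefin was then added from an 800 uM solution, and hydrolysis was followed at 480 nm.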
* = called active by the depositor; i = inactive; ? = inconclusive; · = not tested or not shown. Unless noted, calls follow the shape of the dose curve; as a rule, active = well fitted curve in the direction sought with a large enough effect; inconclusive = small, poorly fitted or top-dose-only effect, or another doubt; inactive = no such curve, though single readings can be large; an effect the other way counts as inactive or inconclusive. Potency is read from the fitted curve at half-maximal effect.

SMILES	VACV mCherry inh	AmpC inh detg	Vaccinia Venus	SARS PLP yeast	AmpC no deterg
CCOc1ccc(-c2cc(C(=O)Nc3ccc(C)c(NS(C)(=O)=O)c3)[nH]n2)c(C)c1	11µM*	·	?	·	·
CC1(C)C2CC=C(/C=N/NC(=O)c3ccccc3O)C1C2 (configuration not stated)	?	-10%	-23%	12%	11µM*
CC1(C)N=C(N)N=C(N)N1c1ccc(OCC(=O)Nc2ccccc2)c(Cl)c1	4µM*	·	?	·	·
COC(=O)[C@@H]1CCCN1Cc1ccc2c(c1)CN(Cc1cccn1-c1ccccn1)CCO2	-3%	·	8%	·	·
O=C(Nc1cccc(C(=O)Nc2ccc(Br)cc2)c1)c1ccccc1	·	-10%	·	-2%	32µM*
Cc1ccc(C(=O)Nc2cnn(-c3ccc(C(=O)NCc4nc(-c5ccccc5)n[nH]4)cc3)c2)c(C)c1	-21%	·	-25%	·	·
COc1cc(=O)n2c(c1C(=O)N(C)C(C)c1ccco1)CCN(C(=O)c1ccc(C(C)=O)cc1)CC2 (configuration not stated)	i	·	0%	·	·
O=C(Nc1ccccc1)[C@@H]1CCCN1S(=O)(=O)c1ccc(Cl)cc1	i	·	-1%	9%	-28%
O=C(c1n[nH]c2c1CCCC2)N1CCC(n2c(C3CCCO3)nc3ccccc32)CC1 (configuration not stated)	-5%	·	0%	·	·
COc1cc2c(cc1NC(=O)c1ccc(C(C)(C)C)cc1)CCCC2	10µM*	-14%	5%	-20%	-20%
N/C(Cc1ccc(Cl)cc1Cl)=N\OC(=O)Cc1cccs1	-9%	-7%	-8%	-59%	-23%
COC(=O)c1c(OCC2CCCN(C)C2)cc(=O)n2c1CCN(Cc1ccc(OC)c(O)c1)CC2 (configuration not stated)	-1%	·	-3%	·	·
CCN(CC)CC1CN(N=Cc2ccc([N+](=O)[O-])o2)C(=O)O1 (configuration not stated)	?	·	16µM*	·	·
O=C(Cc1ccccc1)N/N=C/c1cc(Br)cc(Cl)c1O	13µM*	-5%	?	1%	-30%
Cc1cccnc1NCc1ccc(O)c2ncccc12	14µM*	-15%	?	?	-17%
COc1cccc(N2CCN(c3ncnc4c3cnn4-c3ccc(C)cc3C)CC2)c1	14µM*	-4%	?	8%	43%
O=C(O[C@@H]1Cc2c(O)cc(O)cc2OC1c1ccc(O)c(O)c1)c1cc(O)c(O)c(O)c1 (some centres not stated)	-6%	·	-13%	·	·
COc1ccccc1C1CN(CC(=O)N[C@H]2CCCCNC2=O)Cc2ccccc2O1 (some centres not stated)	-15%	·	6%	·	·
O=C(Nc1ccn(CCCNC2CCN(Cc3ccccc3)CC2)c(=O)n1)OCc1ccccc1	-5%	·	-16%	·	·
O=[N+]([O-])c1cc([N+](=O)[O-])c(Oc2cccnc2Br)cc1NN1CCCCC1	13µM*	-12%	?	1%	-21%
COc1cccc(Nc2c3c(nc4nncn24)CCC3)c1	-18%	10%	-18%	·	·
Cc1ccccc1C(=O)Nc1nnc(SCc2cc(=O)c3c(C)ccc(C)c3[nH]2)s1	-23%	-9%	?	·	·
COc1cccc(CNC(=O)c2c(OC)cc(=O)n3c2CCN(C(=O)c2ccc(Cl)cc2)CC3)c1	i	·	0%	·	·
O=C(/C(=N\Nc1ccccc1)Sc1nnnn1-c1ccccc1)c1ccccc1	-12%	?	2%	14%	1.1µM*
Cc1cc(O)c(C(=O)/C=C/c2ccc(C(C)C)cc2)c(=O)o1	·	-5%	·	1%	13µM*
SMILES	VACV mCherry inh	AmpC inh detg	Vaccinia Venus	SARS PLP yeast	AmpC no deterg
O=C(O)c1sccc1SCc1ccc(Cl)c(Cl)c1	·	-6%	·	-2%	-24%
O=C(OCc1ccccc1)c1ccccc1	0%	·	5%	·	·
Cc1ccc(Cn2c(CN3CCC(C(=O)NCC(C)c4ccccc4)CC3)cc3ccccc32)cc1 (configuration not stated)	-18%	13%	-16%	·	·
CCCCn1nnc(NC(=S)NC(=O)c2ccc(-c3cccc(Cl)c3Cl)o2)n1	?	0%	0.11µM*	-6%	-37%
CCOc1ccc(-c2cc(C(=O)NCCOC)[nH]n2)c(C)c1	-8%	·	-3%	·	·
COCCN1CCN(C(=O)c2cnn(-c3nccc(-c4cc5ccccc5o4)n3)c2C2CC2)CC1	-26%	·	-9%	·	·
O=[N+]([O-])c1ccc2nc(NN=Cc3ccc(O)cc3)sc2c1	3.2µM*	·	?	·	·
CCN(CC)S(=O)(=O)c1cc(NC(=O)COC(=O)c2ccc(NC(=O)CC#N)cc2)ccc1C	-11%	4%	-3%	0%	7.9µM*
Cc1ccc(CNC(=O)C(NS(=O)(=O)c2cccs2)C(C)C)cc1 (configuration not stated)	1%	25%	-7%	0%	-23%
Cc1ccc(-n2c(-c3ccccc3)nsc2=NC#N)cc1	3.5µM*	·	4.5µM*	·	·
O=[N+]([O-])c1cccc(-c2ccc(/C=N/NC(=S)Nc3cccc(F)c3)o2)c1	-6%	7%	-16%	3%	-57%
CN1CCCN(C(=O)CC2(CC(=O)O)CCCC2)CC1	-13%	28µM*	-3%	-2%	-40%
CCOC(=O)N1CCN(C(=O)CSc2nnc(-c3cccc(Cl)c3)o2)CC1	5.6µM*	?	?	7%	0%
O=S(=O)(NCCn1ccc2ccccc21)c1ccccc1	36%	-14%	2%	-10%	25µM*
N=C1C(c2nc3ccccc3s2)=C(O)CN1NC(=O)c1c[nH]c2ccccc12	i	0%	-3%	0%	16µM*
COc1cccc(/C=N/Nc2ccc([N+](=O)[O-])cn2)c1O	1.1µM*	-1%	?	-10%	-24%
COc1ccc(-c2cc3ccccc3oc2=O)cc1NC(=O)c1ccc([N+](=O)[O-])o1	11µM*	-9%	?	-12%	-30%
C[C@@H]1CN(Cc2ccc3c(c2)CN(Cc2nc(-c4ccccc4)cs2)CCO3)C[C@H](C)O1	-22%	·	-25%	·	·
Cc1cc2c(=O)n(Cc3ccco3)c(SCC(=O)c3ccc(Cl)s3)nc2s1	·	-1%	·	3%	28µM*
CC(C)c1c(C(=O)NCCN2CCOCC2)cnn1-c1nccc(-c2cccs2)n1	-23%	·	-13%	·	·
